Each structure is given as a SMILES string. Out of some 13,000 compounds screened, about 3,200 (25%) showed an effect of 50% or more. The list shows a part of the results.

By % Inhibition is commonly meant the change of the read-out against control, counted positive when it falls.

The test deals with P. falciparum stage V gametocytes. Set-up: BacTiter-Glo ATP luminescence viability of purified stage V gametocytes in 384-well plates, per cent inhibition versus DMSO. The settings on record: 48 h, 5 µM; inhibitor.
Turning to `CCCCCN1CCC(NS(=O)(=O)c2cccc(C(=O)Nc3ccc(Cl)cc3)c2)CC1` [TCMDC-132806], the “% Inhibition” value was found to be 32.08%.

Turning to `CC[C@H]1CN2CC[C@H]1C[C@H]2[C@H](O)c1cc(-c2ccccc2F)nc2ccc(OC)cc12` [TCMDC-141193], the “% Inhibition” value is recorded as 19.12%. Then `COc1c(CNCCCCCCNCc2cc(Cl)c3ccccc3c2OC)cc(Cl)c2ccccc12` [TCMDC-137958], with 32.17%; and `COc1ccccc1CNC(=O)CCn1c(=O)[nH]c2ccsc2c1=O` [TCMDC-123587], with 30.03%. In the case of `COc1ccc2nccc([C@@H](O)CN3CCC(NCc4cc5ccccn5n4)CC3)c2c1` [TCMDC-141025], the “% Inhibition” value turned out to be 65.1%. Then `Fc1ccc2nc(-c3ccc(-c4ccc(CN5CCCCC5)cc4)s3)[nH]c2c1` [TCMDC-133897], with -55.88%; and `CN(C)CCNCc1cccc(-c2ccc3c(Nc4cc(O)c(Cl)cc4F)ccnc3c2)c1` [TCMDC-138413], with 57.17%.

With `CC(=O)NC1=NC(C)(C)N(OCc2ccc(Cl)c(Cl)c2)C(NC(C)=O)=N1` [TCMDC-131594], the “% Inhibition” value is -1.877%. To `O=C(/C=C/c1ccc(Cl)c(Cl)c1)N1CCC(CN2CCC(c3c[nH]c4cc(C(F)(F)F)ccc34)CC2)CC1` [TCMDC-139860] belongs 22.64%; to `CC(C)CCN1CCCN(Cc2ccc(C(=O)Nc3ccc(Cl)cc3)cc2)CC1` [TCMDC-136413], 0.3374%; to `O=C(/C=C/c1ccc(Cl)c(Cl)c1)NCCCCCN1CC[C@H](NC(=O)c2ccc3c(c2)OCO3)C1` [TCMDC-139563], 17.23%. Then `CC(Oc1cc(-n2cnc3ccc(NC(=O)CCN4CCCCC4)cc32)sc1C(N)=O)c1ccccc1Cl` (stereo not shown) [TCMDC-135370], with 69.65%; and `Cc1cc(NC(=O)Nc2ccc3ccn(C)c3c2)c2ccccc2n1` [TCMDC-140057], with 10.89%; and `Cc1cc(NC(=O)c2ccco2)ccc1OC1CCN(Cc2ccc(F)cc2)CC1` [TCMDC-133749], with 42.56%. Then `CCCOc1cc(OCCC)cc(-c2ccc(C(=O)Nc3ccc4ccc(C)nc4c3)c(=O)[nH]2)c1` [TCMDC-141499], with 82.34%; and `CN(C)Cc1c(O)ccc2oc(Cc3ccccc3)cc12` [TCMDC-125816], with 62.06%.

With `CN(C)CCn1c(N)c(-c2nc3ccccc3s2)c2nc(C#N)c(C#N)nc21` [TCMDC-124439], the “% Inhibition” value was -7.276%. To `COc1cc2nc(N3CCC(CNC(=O)c4ccc(C(C)=O)cc4)CC3)nc(N)c2cc1OC.O=C(O)C(F)(F)F` [TCMDC-138210] belongs 69.3%.

In the case of `Cc1ccc(S(=O)(=O)N(C)c2ccccc2C(=O)Nc2ccccc2Oc2ccccc2)cc1` [TCMDC-125068], the “% Inhibition” value is listed as 52.2%. To `CN(C)CCCn1c(N)c(-c2nc3ccccc3[nH]2)c2nc(C#N)c(C#N)nc21` [TCMDC-123729] belongs 113.1%. `COc1cc2nc(N3CCC(CNC(=O)c4ccc(-c5ccc(C(=O)N(C)C)cc5)cc4)CC3)nc(N)c2cc1OC` [TCMDC-138719]: the “% Inhibition” value is recorded as 58.63%. Then `CCN(CC)CCN(Cc1ccc(-c2ccc(C(F)(F)F)cc2)cc1)C(=O)Cn1c(CCC2CCCCC2)nc(=O)c2ccccc21` [TCMDC-141056], with 47.99%; and `CN(C)CCN(C)Cc1ccc(-c2ccc(NS(=O)(=O)c3cccc4cccnc34)cc2)cc1` [TCMDC-136474], with 21.58%. Then `O=C(/C=C/c1ccc(Cl)c(Cl)c1)N1CCC(CN2CCC(c3c[nH]c4cnccc34)CC2)CC1` [TCMDC-140135], with 46.53%; and `CC(C)c1ccc(NC(=O)c2ccc(CN3CCCN(Cc4cccc(O)c4)CC3)cc2)cc1` [TCMDC-136419], with -24.98%; and `COc1ccc2ncc(F)c(CCN3CCC(CNC(=O)C(=O)c4c[nH]c5ccccc45)CC3)c2n1` [TCMDC-135874], with 3.215%.

For the molecule `CC(C)(C)c1ccc(-c2cc3c(ccc4nc(N)nc(N)c43)[nH]2)cc1` [TCMDC-137977], the “% Inhibition” value is 117.8%. `Ic1cc(CNC2CCCCC2)ccc1OCc1cccc(COc2ccc(CNC3CCCCC3)cc2I)c1` [TCMDC-137261]: the “% Inhibition” value was 115.7%. Then `C=C[C@H]1CN2CC[C@H]1C[C@H]2[C@H](O)c1cc(/C=C/c2ccc(F)cc2)nc2ccc(OC)cc12` [TCMDC-141366], with -44.1%; and `FC(F)(F)c1ccc2[nH]c(-c3ccc(-c4cccc(CNCCc5ccncc5)c4)s3)nc2c1.O=C(O)C(F)(F)F` [TCMDC-132849], with -1.104%; and `C[C@H](Cc1ccc(C[C@@H](C)NC[C@H](O)c2cccc(Cl)c2)cc1)NC[C@H](O)COc1ccccc1` [TCMDC-131549], with 104.7%. Regarding `Cc1cc(=O)oc2c1ccc1oc(C(O)c3ccc(Cl)cc3)c(C)c12` (stereo not shown) [TCMDC-123999], the “% Inhibition” value is -9.04%. To `CN(C)CCC(O)(c1ccc(Br)cc1)c1cccnc1` (stereo not drawn) [TCMDC-131412] belongs -6.865%; to `COc1cc2nccc(Nc3cccc(Oc4ccccc4)c3)c2cc1OC.Cl` [TCMDC-137216], 29.43%; to `Clc1ccc(-c2[nH]c3ccccc3c2CN2CCC(N3CCCCC3)CC2)cc1` [TCMDC-141631], 17.32%. Then `CN(CCCc1c[nH]c2ccccc12)CC1CCN(C(=O)/C=C/c2ccc(Cl)c(Cl)c2)CC1` [TCMDC-140117], with 55.67%; and `O=C(Nc1ccc2c(c1)CCC2)c1ccc(N2CCN(c3ccncc3)CC2)cc1` [TCMDC-135127], with 32.87%; and `O=C(NCCN1CCCC1)N1CCCN(c2ncnc3cc(-c4ccc(F)cc4)sc23)CC1` [TCMDC-134393], with 93.57%. Then `N=C(NCCCCC1CCCCC1)c1cccc(C(=N)NCCCCC2CCCCC2)n1` [TCMDC-137452], with 115.6%; and `COc1cccc(NC(=O)c2cc(C(=O)Nc3cccc(OC)c3)cc([N+](=O)[O-])c2)c1` [TCMDC-125177], with 2.834%. In the case of `Cc1[nH]c(C)c(-c2ccc(C(=O)c3ccc(Cl)cc3)cc2)c(=O)c1Br` [TCMDC-137407], the “% Inhibition” value is listed as 68.89%. To `CS(=O)(=O)c1ccc2nc(-c3cc(-c4ccc(OCCN5CCOCC5)cc4)cnc3N)[nH]c2c1` [TCMDC-133720] belongs 8.028%; to `Cc1c(CNCCCNc2cc(=O)c3ccccc3[nH]2)sc(C(F)F)c1Br` [TCMDC-141322], -67.17%.

In the case of `NC(=O)Nc1ccc2cn[nH]c2c1` [TCMDC-131601], the “% Inhibition” value was 13.14%. To `CCCc1cc(Cc2cnc(N)nc2N)cc(CC)c1O` [TCMDC-138059] belongs -83.65%.

Consider `Cc1onc(-c2ccccc2)c1-c1nc(NCCC(c2ccccc2)c2ccccc2)no1` [TCMDC-134203], for which the “% Inhibition” value amounted to 3.551%. To `CC(C)(C)c1ccc(CN2CCC(NC(=O)c3ccc(-c4cccc(F)c4)s3)CC2)cc1` [TCMDC-134350] belongs -0.6628%. With `O=C(Nc1ccc(N2CCNCC2)nc1)c1oc(-c2ccccc2)nc1C(F)(F)F` [TCMDC-135131], the “% Inhibition” value is on record as 3.26%.

In the case of `CCCc1cc(OC)c(CC2c3cc(O)c(Cl)cc3CCN2C)cc1OC` (stereo not shown) [TCMDC-137166], the “% Inhibition” value is on record as 27.65%.

`COc1ccc(S(=O)(=O)NCC2CCCN(CCCCCNC(=O)/C=C/c3ccc(Cl)c(Cl)c3)C2)cc1` (stereo not drawn) [TCMDC-139595]: the “% Inhibition” value came out at 95.6%.

As to `CC(=O)Nc1cccc(-c2cn(-c3ccc(OCc4cccc(F)c4)c(Cl)c3)c3ncncc23)c1` [TCMDC-135093], the “% Inhibition” value is given as -24.36%. Then `O=C(Nc1cccc(-c2ccc(CN3CCC(O)CC3)cc2)c1)c1cccc(Cl)c1` [TCMDC-132645], with -15.01%; and `CC(=O)Nc1ccc(Nc2ncc([N+](=O)[O-])c(Nc3ccccc3C(N)=O)n2)cc1` [TCMDC-138731], with -8.61%; and `Cc1cc(N[C@@H](Cc2ccccc2)C(=O)NCCc2ccccc2)nc(NCCOc2ccccc2)n1` [TCMDC-134879], with 65.02%. To `O=C(Nc1ccc(OC2CCN(Cc3ccsc3)C2)c(Cl)c1)c1cccs1` (stereo not shown) [TCMDC-133948] belongs 17.98%; to `O=C1CCCN1CCCNCc1ccc(-c2cccc(-c3nc4ccc(C(F)(F)F)cc4[nH]3)c2)cc1` [TCMDC-132752], -22.52%; to `CCC(CSC1CCCCC1)N(C)CCN(C)C(CC)CSC1CCCCC1` (stereo not shown) [TCMDC-131456], 101.8%. To `COc1ccc2ncc(Cl)c([C@@H](O)CN3CCC(NCc4cc5c(cn4)OCCO5)CC3)c2c1` [TCMDC-135470] belongs 13.81%; to `Cc1ccc(C(=O)Nc2ccc(F)c(F)c2F)cc1S(=O)(=O)N1CCCCC1` [TCMDC-124324], 19.7%.

`COc1ccc(-c2cc(C(=O)N[C@@H](CC3CCCCC3)C(=O)NC3CCCc4ccccc43)ccc2O)cc1` (stereo partly shown) [TCMDC-140806]: the “% Inhibition” value is on record as 24.41%.

Consider `CC(C)CCNC(=O)C1Cc2c([nH]c3ccc(Br)cc23)C2(CCN(CCc3ccccc3)CC2)N1` (stereo not shown) [TCMDC-141179], for which the “% Inhibition” value stood at 47.91%. For `O=C(Nc1cccc(-c2cccc(-c3nc4ccccc4[nH]3)c2)c1)Nc1ccc2c(c1)OCO2` [TCMDC-133167], the “% Inhibition” value is 2.88%. With `CCC[C@@H]([C@@H](CC(C)C)C(=O)N[C@@H](CCCN=C(N)NS(C)(=O)=O)C(=O)Nc1nccs1)N(O)C=O` [TCMDC-138171], the “% Inhibition” value was -40.24%.

As to `CC(=O)C1(c2ccccc2)CCN(CCC2(c3ccc(Cl)c(Cl)c3)CN(C(=O)Nc3cc(F)cc(F)c3)CCO2)CC1` (stereo not shown) [TCMDC-135332], the “% Inhibition” value is on record as -16.09%. To `CCCCc1cc(NCc2ccncc2)nc(Nc2ccccc2)n1` [TCMDC-133995] belongs 8.477%; to `O=C1O[C@H](c2ccccc2)[C@H](c2ccccc2)N(C(=O)OCc2ccccc2)[C@H]1Cc1ccccc1C1CCCC1` [TCMDC-137303], 5.453%; to `CN1C(=O)OC[C@@H]1Cc1ccc2[nH]cc(C3=CCN(Cc4ccccc4)CC3)c2c1` [TCMDC-137790], 15.2%.

(Values after PMC4552634, “A New Set of Chemical Starting Points with Plasmodium falciparum Transmission-Blocking Potential for Antimalarial Drug Discovery” (PLoS ONE, 2015).)
